About 7,900 targets were measured; listed, in parts, are those with a hit and a random draw of the rest. About 0.6% of all pairs of compound and target were hits. Unmarked numbers belong to inactive results.
The targets below were run with CC(C)(C)Cn1c(N)nc2ccc(-c3[nH]c(C(C)(C)C)nc3-c3ccc(F)cc3)nc21 [ralimetinib] (assay: log2 fold change, soluble protein after heating vs DMSO (PISA); higher = thermal stabilisation; K562 cells, 10 uM, 30 min; active = over 0.2 and 3.5 SD of the protein, either way, in both replicates (recomputed)).
In short: (§1)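 K562 cells at 2×10^6 cells/mL were exposed to 10 μM compound for 30 min, then aliquots were heated for 3 min across 48°C-58°C, pooled, and extracted in PBS containing 0.5% NP-40 at 4°C. The supernatant after 21,000xg for 90 min was taken as soluble protein and measured by TMTpro 16plex LC-MS/MS with channel sums equalised. Thermal stability is reported relative to control samples, with values from duplicates. Fold changes are given on a log2 scale.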
Chain of UniProt Q86SZ2 (Q86SZ2 whole entry, looked up): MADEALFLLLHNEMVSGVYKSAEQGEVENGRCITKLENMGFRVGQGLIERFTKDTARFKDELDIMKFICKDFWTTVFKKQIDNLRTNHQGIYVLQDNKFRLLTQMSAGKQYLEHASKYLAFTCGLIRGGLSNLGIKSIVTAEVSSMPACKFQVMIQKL
Chain of UniProt Q9Y5K5 (Q9Y5K5 whole entry, looked up): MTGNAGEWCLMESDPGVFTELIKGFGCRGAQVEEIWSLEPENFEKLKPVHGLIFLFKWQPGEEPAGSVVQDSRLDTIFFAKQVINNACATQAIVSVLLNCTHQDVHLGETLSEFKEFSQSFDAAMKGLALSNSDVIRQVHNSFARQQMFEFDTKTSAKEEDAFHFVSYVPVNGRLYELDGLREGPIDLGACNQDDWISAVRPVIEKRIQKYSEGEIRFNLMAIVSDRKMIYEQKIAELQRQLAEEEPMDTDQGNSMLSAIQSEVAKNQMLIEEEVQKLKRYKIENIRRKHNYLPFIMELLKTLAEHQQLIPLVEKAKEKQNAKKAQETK
Chain of UniProt Q9UDW1 (Q9UDW1 whole entry, looked up): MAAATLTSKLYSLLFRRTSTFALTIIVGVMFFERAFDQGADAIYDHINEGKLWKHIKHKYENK
Chain of UniProt P61960 (P61960 whole entry, looked up): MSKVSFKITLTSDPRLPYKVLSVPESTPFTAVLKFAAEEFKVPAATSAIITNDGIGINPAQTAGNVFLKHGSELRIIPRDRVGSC
Chain of UniProt Q9BTX3 (Q9BTX3 whole entry, looked up): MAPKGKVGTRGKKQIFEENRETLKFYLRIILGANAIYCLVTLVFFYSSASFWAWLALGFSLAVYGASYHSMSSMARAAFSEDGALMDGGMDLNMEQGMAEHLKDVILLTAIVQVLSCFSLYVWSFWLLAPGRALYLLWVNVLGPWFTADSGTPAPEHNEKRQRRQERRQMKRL
Chain of UniProt Q502W6 (Q502W6 whole entry, looked up): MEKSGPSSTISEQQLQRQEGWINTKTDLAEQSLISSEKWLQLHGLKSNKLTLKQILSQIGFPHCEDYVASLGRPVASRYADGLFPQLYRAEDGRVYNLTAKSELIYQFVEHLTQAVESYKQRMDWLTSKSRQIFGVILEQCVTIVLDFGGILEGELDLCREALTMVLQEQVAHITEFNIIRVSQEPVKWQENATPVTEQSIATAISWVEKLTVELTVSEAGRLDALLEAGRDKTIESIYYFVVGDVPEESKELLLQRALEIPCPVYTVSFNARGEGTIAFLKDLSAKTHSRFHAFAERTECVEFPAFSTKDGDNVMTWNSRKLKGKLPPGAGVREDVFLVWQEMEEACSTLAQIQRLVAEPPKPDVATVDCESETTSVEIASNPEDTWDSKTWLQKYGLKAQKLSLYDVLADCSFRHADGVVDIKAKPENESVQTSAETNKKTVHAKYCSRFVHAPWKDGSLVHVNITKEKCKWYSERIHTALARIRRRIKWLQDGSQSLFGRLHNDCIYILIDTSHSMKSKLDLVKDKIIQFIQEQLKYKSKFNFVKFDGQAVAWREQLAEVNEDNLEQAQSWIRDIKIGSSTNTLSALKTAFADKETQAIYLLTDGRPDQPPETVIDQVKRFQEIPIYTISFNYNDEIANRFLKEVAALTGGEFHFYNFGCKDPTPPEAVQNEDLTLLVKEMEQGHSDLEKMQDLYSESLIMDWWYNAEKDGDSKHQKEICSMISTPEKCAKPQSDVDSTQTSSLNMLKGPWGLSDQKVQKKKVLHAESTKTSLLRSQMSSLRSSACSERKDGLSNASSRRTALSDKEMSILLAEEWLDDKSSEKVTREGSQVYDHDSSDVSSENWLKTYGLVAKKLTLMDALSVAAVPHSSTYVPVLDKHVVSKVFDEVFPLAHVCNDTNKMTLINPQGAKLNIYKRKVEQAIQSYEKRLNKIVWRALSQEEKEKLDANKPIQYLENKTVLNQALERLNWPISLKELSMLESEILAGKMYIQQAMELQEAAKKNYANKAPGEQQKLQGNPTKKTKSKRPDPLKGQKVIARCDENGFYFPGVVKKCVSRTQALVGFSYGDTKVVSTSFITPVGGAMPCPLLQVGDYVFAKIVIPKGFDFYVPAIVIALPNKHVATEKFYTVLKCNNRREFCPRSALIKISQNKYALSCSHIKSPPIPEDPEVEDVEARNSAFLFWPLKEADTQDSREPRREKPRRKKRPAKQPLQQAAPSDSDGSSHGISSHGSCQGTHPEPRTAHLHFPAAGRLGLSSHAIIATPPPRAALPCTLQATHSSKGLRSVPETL
Chain of UniProt O14980 (O14980 whole entry, looked up): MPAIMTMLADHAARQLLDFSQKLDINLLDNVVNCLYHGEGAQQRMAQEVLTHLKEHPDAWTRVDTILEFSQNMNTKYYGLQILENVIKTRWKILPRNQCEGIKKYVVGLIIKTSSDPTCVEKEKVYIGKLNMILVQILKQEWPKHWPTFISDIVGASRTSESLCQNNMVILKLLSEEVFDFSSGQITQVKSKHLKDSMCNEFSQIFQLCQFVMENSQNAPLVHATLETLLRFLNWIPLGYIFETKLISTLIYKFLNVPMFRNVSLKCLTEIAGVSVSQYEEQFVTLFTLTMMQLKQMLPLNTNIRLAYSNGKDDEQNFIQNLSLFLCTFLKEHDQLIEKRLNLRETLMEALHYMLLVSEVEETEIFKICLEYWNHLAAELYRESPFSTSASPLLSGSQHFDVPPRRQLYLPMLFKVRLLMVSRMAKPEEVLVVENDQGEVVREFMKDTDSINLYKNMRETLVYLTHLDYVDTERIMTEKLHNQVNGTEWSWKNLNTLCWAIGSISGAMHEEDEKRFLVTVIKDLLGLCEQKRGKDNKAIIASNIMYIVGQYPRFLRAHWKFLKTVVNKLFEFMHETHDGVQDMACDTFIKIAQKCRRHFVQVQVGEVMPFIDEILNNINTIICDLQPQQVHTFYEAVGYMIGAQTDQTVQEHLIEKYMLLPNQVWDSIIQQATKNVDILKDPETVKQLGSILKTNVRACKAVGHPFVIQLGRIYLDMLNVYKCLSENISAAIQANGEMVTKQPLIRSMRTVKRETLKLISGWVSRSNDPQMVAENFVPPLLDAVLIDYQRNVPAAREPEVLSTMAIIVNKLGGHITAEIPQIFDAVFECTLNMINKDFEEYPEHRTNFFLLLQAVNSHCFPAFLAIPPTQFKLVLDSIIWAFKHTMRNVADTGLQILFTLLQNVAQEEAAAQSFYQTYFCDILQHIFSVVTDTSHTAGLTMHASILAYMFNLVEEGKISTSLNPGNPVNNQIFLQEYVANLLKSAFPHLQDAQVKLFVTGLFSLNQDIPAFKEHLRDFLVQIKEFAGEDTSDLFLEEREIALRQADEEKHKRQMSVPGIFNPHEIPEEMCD
Chain of UniProt O15213 (O15213 whole entry, looked up): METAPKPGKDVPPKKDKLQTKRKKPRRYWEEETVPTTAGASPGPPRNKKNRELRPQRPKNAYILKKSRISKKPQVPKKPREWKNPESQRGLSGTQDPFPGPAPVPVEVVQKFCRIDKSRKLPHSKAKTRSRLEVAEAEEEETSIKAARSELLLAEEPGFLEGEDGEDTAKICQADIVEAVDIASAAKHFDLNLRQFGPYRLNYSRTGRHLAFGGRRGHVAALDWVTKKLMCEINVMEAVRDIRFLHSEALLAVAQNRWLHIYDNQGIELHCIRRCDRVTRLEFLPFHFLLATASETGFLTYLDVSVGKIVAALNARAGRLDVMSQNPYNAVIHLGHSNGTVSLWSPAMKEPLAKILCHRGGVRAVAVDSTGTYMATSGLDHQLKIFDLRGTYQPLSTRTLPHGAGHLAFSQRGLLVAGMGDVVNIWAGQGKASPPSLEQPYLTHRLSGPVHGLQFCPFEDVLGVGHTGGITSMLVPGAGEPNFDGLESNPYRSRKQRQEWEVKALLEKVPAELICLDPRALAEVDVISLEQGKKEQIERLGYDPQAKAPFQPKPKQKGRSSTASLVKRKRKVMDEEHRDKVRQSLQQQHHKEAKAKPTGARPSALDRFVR
Chain of UniProt Q93009 (Q93009 whole entry, looked up): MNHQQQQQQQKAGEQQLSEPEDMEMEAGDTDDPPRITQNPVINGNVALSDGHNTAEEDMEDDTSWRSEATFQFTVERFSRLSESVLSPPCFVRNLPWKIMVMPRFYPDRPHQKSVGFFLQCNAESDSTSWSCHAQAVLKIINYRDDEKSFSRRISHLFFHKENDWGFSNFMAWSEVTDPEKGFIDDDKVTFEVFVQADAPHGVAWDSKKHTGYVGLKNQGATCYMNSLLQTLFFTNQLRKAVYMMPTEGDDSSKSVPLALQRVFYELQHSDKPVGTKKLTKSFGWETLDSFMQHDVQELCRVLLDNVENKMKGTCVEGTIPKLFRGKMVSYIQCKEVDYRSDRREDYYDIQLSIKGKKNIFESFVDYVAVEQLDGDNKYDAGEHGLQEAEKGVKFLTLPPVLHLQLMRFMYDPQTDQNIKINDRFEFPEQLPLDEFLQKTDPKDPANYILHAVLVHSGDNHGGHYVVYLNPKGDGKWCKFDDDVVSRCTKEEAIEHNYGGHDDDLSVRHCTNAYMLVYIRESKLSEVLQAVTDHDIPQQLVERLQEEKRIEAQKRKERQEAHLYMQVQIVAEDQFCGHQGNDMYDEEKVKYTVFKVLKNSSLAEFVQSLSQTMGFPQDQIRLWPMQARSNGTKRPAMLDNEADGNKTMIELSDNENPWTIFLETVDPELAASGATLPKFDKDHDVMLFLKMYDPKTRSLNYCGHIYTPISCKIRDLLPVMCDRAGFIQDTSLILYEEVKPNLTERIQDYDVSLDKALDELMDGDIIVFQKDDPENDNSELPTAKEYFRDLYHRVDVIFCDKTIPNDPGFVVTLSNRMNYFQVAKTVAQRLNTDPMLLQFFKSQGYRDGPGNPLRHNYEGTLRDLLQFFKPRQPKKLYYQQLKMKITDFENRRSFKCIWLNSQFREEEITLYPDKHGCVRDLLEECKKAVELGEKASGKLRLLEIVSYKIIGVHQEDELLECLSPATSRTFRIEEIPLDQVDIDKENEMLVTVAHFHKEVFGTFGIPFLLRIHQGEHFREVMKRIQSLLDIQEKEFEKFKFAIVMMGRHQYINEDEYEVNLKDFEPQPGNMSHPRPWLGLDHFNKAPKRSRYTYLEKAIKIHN
TRAPPC6B (UniProt Q86SZ2) gave a log2 fold change of -0.015.
For UCHL5 isoform 3 (UniProt Q9Y5K5), the log2 fold change was 0.006.
XPOT (UniProt O43592) gave a log2 fold change of -0.079.
For TMEM208 (UniProt Q9BTX3), the log2 fold change was -0.145.
In the case of UFM1 (UniProt P61960), the log2 fold change is reported as 0.
Target UQCR10 (UniProt Q9UDW1) has a log2 fold change of -0.05.
Work on USP7 (UniProt Q93009) yielded a log2 fold change of 0.
For WDR46 (UniProt O15213), the log2 fold change was 0.175.
In the case of TTI2 (UniProt Q6NXR4), the log2 fold change is reported as 0.033.
XPO1 (UniProt O14980) was tested, and the log2 fold change was 0.018.
Target TRMT10A (UniProt Q8TBZ6) has a log2 fold change of -0.006.
TMEM87B (UniProt Q96K49) was tested, and the log2 fold change was -0.086.
Target VPS13B (UniProt Q7Z7G8) has a log2 fold change of -0.042.
VPS33A (UniProt Q96AX1) showed a log2 fold change of 0.048.
VWA3B isoform 6 (UniProt Q502W6) was tested, and the log2 fold change was -0.031.

These targets were tested with CC(C)(O)CC(=O)NCCn1ccc2ncnc(Nc3ccc(Oc4cccc(C(F)(F)F)c4)c(Cl)c3)c21 in the same assay as above.
In short: as §1
In the case of TMEM223 (UniProt A0PJW6), the log2 fold change is reported as 0.114.
USP25 isoform 3 (UniProt Q9UHP3) was tested, and the log2 fold change was 0.015.
VPS41 (UniProt P49754) gave a log2 fold change of 0.019.
WDR47 (UniProt O94967) was tested, and the log2 fold change was -0.03.
Work on TMEM128 (UniProt Q5BJH2) yielded a log2 fold change of -0.051.
WDR41 (UniProt Q9HAD4) showed a log2 fold change of -0.077.
TMEM9 (UniProt Q9P0T7) showed a log2 fold change of -0.07.
Work on VPS51 (UniProt Q9UID3) yielded a log2 fold change of -0.042.
TYW1 (UniProt Q9NV66) showed a log2 fold change of 0.
Work on TUBAL3 (UniProt A6NHL2) yielded a log2 fold change of -0.047.
TOM1L1 (UniProt O75674) showed a log2 fold change of -0.013.
Target TPR (UniProt P12270) has a log2 fold change of 0.121.
Work on TP53BP1 isoform 2 (UniProt Q12888) yielded a log2 fold change of -0.024.
Target TRAPPC2L (UniProt Q9UL33) has a log2 fold change of -0.11.
U2AF1 isoform 2 (UniProt Q01081) was tested, and the log2 fold change was 0.042.
Work on TMEM9B (UniProt Q9NQ34) yielded a log2 fold change of 0.014.
With VPS37A (UniProt Q8NEZ2) the log2 fold change was -0.025.
With WEE1 (UniProt P30291) the log2 fold change was -0.034.
In the case of TNFAIP8 isoform 4 (UniProt O95379), the log2 fold change is reported as -0.037.
For UBAP2L isoform 5 (UniProt Q14157), the log2 fold change was 0.003.
WDR43 (UniProt Q15061) was tested, and the log2 fold change was -0.003.
For UFD1 isoform 1 (UniProt Q92890), the log2 fold change was -0.04.
In the case of TRAPPC6B (UniProt Q86SZ2), the log2 fold change is reported as -0.138.
UCHL5 isoform 3 (UniProt Q9Y5K5) gave a log2 fold change of -0.357.
With XPOT (UniProt O43592) the log2 fold change was -0.146.
TMEM208 (UniProt Q9BTX3) was tested, and the log2 fold change was -0.088.
UFM1 (UniProt P61960) was tested, and the log2 fold change was -0.117.
With UQCR10 (UniProt Q9UDW1) the log2 fold change was -0.056.
USP7 (UniProt Q93009) showed a log2 fold change of -0.172.
WDR46 (UniProt O15213) was tested, and the log2 fold change was 0.066.
In the case of TTI2 (UniProt Q6NXR4), the log2 fold change is reported as -0.196.
Target XPO1 (UniProt O14980) has a log2 fold change of -0.196.
With TRMT10A (UniProt Q8TBZ6) the log2 fold change was -0.107.
With TMEM87B (UniProt Q96K49) the log2 fold change was -0.204.
VPS13B (UniProt Q7Z7G8) was tested, and the log2 fold change was -0.06.
With VPS33A (UniProt Q96AX1) the log2 fold change was -0.065.
VWA3B isoform 6 (UniProt Q502W6) gave a log2 fold change of 0.

The targets below were run with CC(C)C1=C2N=C(C=C(N2N=C1)NCC3=CC=CC=C3)NCCCCCCN in the same assay as above.
In short: as §1
In the case of TMEM223 (UniProt A0PJW6), the log2 fold change is reported as -0.063.
USP25 isoform 3 (UniProt Q9UHP3) showed a log2 fold change of 0.001.
With VPS41 (UniProt P49754) the log2 fold change was -0.383 (active).
Work on WDR47 (UniProt O94967) yielded a log2 fold change of 0.028.
TMEM128 (UniProt Q5BJH2) was tested, and the log2 fold change was 0.028.
For WDR41 (UniProt Q9HAD4), the log2 fold change was -0.271 (active).
In the case of TMEM9 (UniProt Q9P0T7), the log2 fold change is reported as -0.211.
VPS51 (UniProt Q9UID3) gave a log2 fold change of -0.115.
With TYW1 (UniProt Q9NV66) the log2 fold change was 0.03.
With TUBAL3 (UniProt A6NHL2) the log2 fold change was 0.003.
TOM1L1 (UniProt O75674) gave a log2 fold change of 0.019.
TPR (UniProt P12270) showed a log2 fold change of 0.091.
TP53BP1 isoform 2 (UniProt Q12888) was tested, and the log2 fold change was -0.089.
With TRAPPC2L (UniProt Q9UL33) the log2 fold change was -0.083.
For U2AF1 isoform 2 (UniProt Q01081), the log2 fold change was -0.083.
In the case of TMEM9B (UniProt Q9NQ34), the log2 fold change is reported as -0.082.
In the case of VPS37A (UniProt Q8NEZ2), the log2 fold change is reported as -0.143.
Work on WEE1 (UniProt P30291) yielded a log2 fold change of -0.019.
TNFAIP8 isoform 4 (UniProt O95379) was tested, and the log2 fold change was -0.075.
UBAP2L isoform 5 (UniProt Q14157) showed a log2 fold change of 0.053.
For WDR43 (UniProt Q15061), the log2 fold change was 0.199.
For UFD1 isoform 1 (UniProt Q92890), the log2 fold change was 0.04.
Work on TRAPPC6B (UniProt Q86SZ2) yielded a log2 fold change of 0.032.
UCHL5 isoform 3 (UniProt Q9Y5K5) showed a log2 fold change of -0.143.
With XPOT (UniProt O43592) the log2 fold change was -0.345 (active).
For TMEM208 (UniProt Q9BTX3), the log2 fold change was -0.412 (active).
For UFM1 (UniProt P61960), the log2 fold change was 0.06.
UQCR10 (UniProt Q9UDW1) was tested, and the log2 fold change was 0.031.
USP7 (UniProt Q93009) showed a log2 fold change of -0.198.
In the case of WDR46 (UniProt O15213), the log2 fold change is reported as 0.192.
With TTI2 (UniProt Q6NXR4) the log2 fold change was -0.079.
For XPO1 (UniProt O14980), the log2 fold change was -0.282 (active).
For TRMT10A (UniProt Q8TBZ6), the log2 fold change was -0.075.
TMEM87B (UniProt Q96K49) was tested, and the log2 fold change was -0.39 (active).
For VPS13B (UniProt Q7Z7G8), the log2 fold change was -0.241 (active).
With VPS33A (UniProt Q96AX1) the log2 fold change was -0.299 (active).
In the case of VWA3B isoform 6 (UniProt Q502W6), the log2 fold change is reported as -0.407.

— the supplement of paper PMC10849652
